This passage reports growth results from PubChem BioAssay (NCI).

Molecules are shown by their SMILES. This is part of a sample that, as a whole, favours compounds with a hit. Of some 83,000 tested, about 20% had one in any assay.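 Assay: single dose, 48 h. Readout: percent growth (0 = no net growth; negative = cell death). Active: <10.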 A number with no mark means an inactive call. The source made the active and inactive calls.

For the assay, the system named is KM12 colon. The assay can be described thus: NCI-60 one-dose screen, 48 h (100 = growth as untreated, 0 = no growth, -100 = all killed). To be noted: 10 µM unless noted. The procedure:
Growth inhibition of the KM12 human tumor cell line is measured as a screen for anti-cancer activity. Cells are grown in 96 well plates and exposed to the test compound for 48 hours. Compounds are tested at a single concentration, which is 10^-5 M for most compounds. The reported endpoint is percent growth (GI% or GIPRCNT), where numbers from 0 - 100% represent growth inhibition, and numbers from -100% - 0 represent cell death. For example, a value of 40 represents 60% growth inhibition. A value of 0 means no net growth occurred over the course of the experiment. A value of -40 indicates 40% of cells at the beginning of the experiment died by the end of the experiment. A value of -100 means all cells are dead at the end of the experiment.
NCI-60 Human Tumor Cell Lines Screen was performed using the standard one-dose NCI protocol, which is described in more detail at https://dtp.cancer.gov/discovery_development/nci-60/default.htm.
Compounds with GIPRCNT values below 10 were considered active. Activity score was based on GIPRCNT using the following formula: […]
Score is 0 for GIPRCNT values of 100 or above, 50 for GIPRCNT values of 0, and 100 for GIPRCNT values of -100.
As to `COc1ccc2[nH]c3nc4cnccc4cc3c2c1`, the growth was 93.2%. As for `O=c1[nH]nc(-c2ccccc2)c2sc(NC(=S)Nc3ccc(Cl)cc3)nc12`, the growth was 90%.

Regarding `COc1cc(C(C)c2ccc3c(ccn3C)c2)cc(OC)c1OC` (stereo not given), the growth is 10.3%.

With `COC(=O)c1ccc(NC(=O)CSc2nc(-c3ccc(F)cc3)nc3ccccc23)cc1`, the growth was 73.9%. The result for `C=CCn1c(SCC(=O)Nc2ccc(C(=O)/C=C/c3cc(OC)c(OC)c(OC)c3)cc2)nnc1-c1ccc(Cl)cc1` reads 9.43% (active); that for `COc1ccc(-c2cn(-c3ccc(Cl)cc3)c(=S)[nH]2)cc1OC`, 70.2%; that for `COc1ccc(/C=C/C(=O)/C=C(/C=C/c2ccc(OC)c(OC)c2)OB(F)F)cc1OC`, 36.1%. As for `COc1ccc(-c2cc(-c3nnc(SCC(=O)Nc4ccc(/C(C)=N\O)cc4)o3)c3ccccc3n2)cc1`, the growth is 101%. Consider `O=C(O)c1ccc(-n2cc(/C=N/Nc3ccc(Cl)cc3Cl)c(-c3ccccc3)n2)cc1`, for which the growth is 83.4%. The same measure for `COc1cc2cc(c1Cl)N(C)C(=O)C[C@H](OC(=O)[C@H](C)N(C)C(=O)CCS)C[C@]1(C)O[C@H]1[C@H](C)[C@@H]1C[C@@](O)(NC(=O)O1)[C@H](OC)/C=C/C=C(\C)C2`: 16.1%; for `CC(=O)Oc1ccc(O)cc1`: 103%; for `O=C(O)CCNC1CCCCC1`: 99.7%. As for `S=c1ssnc1-c1cc2ccccc2o1`, the growth was 81.6%. Consider `COc1ccc2nc(-c3ccc(Cl)cc3)cc(-c3nnc(SCC(=O)Nc4ccc(/C(C)=N\O)cc4)o3)c2c1`, for which the growth was 30.9%. Turning to `COc1cc(C2=NN(c3ccccc3)C(c3cccc(Nc4ccnc5cc(C(F)(F)F)ccc45)c3)C2)cc(OC)c1OC` (stereo not given), the growth was 88.1%. The same measure for `C=C1C(=O)O[C@H]2[C@H]1CC/C(COC(=O)CCCCCCCCC(=O)OC/C1=C/CC[C@@]3(C)O[C@H]3[C@H]3OC(=O)C(=C)[C@@H]3CC1)=C\CC[C@@]1(C)O[C@@H]21`: 20.2%; for `CCCCc1ccc(N=Nc2ccc(OCC[N+](C)(C)C)cc2)cc1`: 29.9%; for `CCCCn1c(=O)c(/C=C/C(=O)/C=C/c2ccc(O)c(OC)c2)cc2ccc(Cl)cc21`: 6.78% (active). As for `S=C(Nc1ccc(Cl)cc1)c1ccccn1`, the growth is 100%. As for `CC(C)(C#N)c1cc(F)cc(C(=O)Nc2cc(Nc3ncccc3-c3ncnc4nc[nH]c34)ccc2F)c1`, the growth is 36%. The same measure for `C=C(C)[C@@H]1CC[C@]2(C(=O)n3ccnc3)CC[C@]3(C)[C@H](CC[C@@H]4[C@@]5(C)CCCNC(C)(C)[C@@H]5CC[C@]43C)[C@@H]12`: 28.4%. Turning to `NCCN1CCNCC1`, the growth is 109%. The same measure for `Cc1nccc2c3ccc(OCc4cn(-c5ccc(Br)cc5)nn4)cc3n(CC(C)C)c12`: 44.8%.

For the compound `O=C1Nc2ccc(Cl)cc2/C1=N/c1nc(-c2ccc(Cl)cc2)cs1`, the growth is 1.73% (active).

With `CC(C)CSc1nc(Nc2ccccc2)c(C#N)c(-c2ccc(F)cc2)n1`, the growth was 73.2%. With `C#CCN1C(=O)c2ccccc2N(CC#C)C12CCN(Cc1cn(CC(=O)Nc3ccccc3C(N)=O)nn1)CC2`, the growth was 88.8%. On to `CC(=O)OCC1SC(OC(C)=O)C(NC(=O)/C=C/CCl)C(OC(C)=O)C1OC(C)=O` (stereo not given), for which the growth was 102%.

Take `O=C(Nc1nc(-c2ccccc2Cl)cs1)c1cc(-c2ccc(Br)cc2)nc2ccccc12`: the growth is 59%.

Regarding `O=C1CCC23OC(C(O)c4ccccc4N12)C1C(Br)=NOC13` (stereo not given), the growth was 103%.

As to `CC(C)(C)c1ccc2oc(=O)n(SC(Cl)(Cl)Cl)c2c1`, the growth was 95.2%.

Turning to `O=C(CCl)N1CCCc2ccccc21`, the growth is 90.4%. In the case of `C/C(=C\c1cnc(C)s1)[C@@H]1C[C@@H]2O[C@@H]2CCC[C@H](C)[C@H](O)[C@@H](C)C(=O)C(C)(C)[C@@H](O)CC(=O)O1`, the growth is 24.6%.

For the compound `C=C(C)[C@@H]1CC[C@]2(C(=O)OCCOCCOCC[P+](c3ccccc3)(c3ccccc3)c3ccccc3)CC[C@]3(C)[C@H](CC[C@@H]4[C@@]5(C)CC[C@H](OC(C)=O)C(C)(C)[C@@H]5CC[C@]43C)[C@@H]12`, the growth is -89.8% (active).

Regarding `COc1ccc2nc(-c3ccc(OC)c(OC)c3)cc(-c3nnc(SCC(=O)Nc4ccc(C(C)=O)cc4)o3)c2c1`, the growth was 102%.

Consider `CCc1c(C(=O)N[C@@H](C(=O)OCc2ccccc2)C(C)O)[nH]c2ccc(Cl)cc12` (stereo not given in full), for which the growth was 77.3%. The result for `O=C1NC(c2ccc(F)cc2)N=C2C(c3ccccc3)=NOC12` (stereo not given) reads 98.8%; that for `O=C(CCc1nnco1)c1nc2ccc([N+](=O)[O-])cc2[nH]1`, 102%. As to `Nc1ccc(C2=NN(C(=O)c3cc(-c4ccc(Cl)cc4)nc4ccccc34)C(c3ccc(Cl)cc3)C2)cc1` (stereo not given), the growth was 27.5%. The same measure for `CCOC(=O)CC[C@H](NC(=O)c1ccc(NC)c2ccccc12)C(=O)OCC`: 103%. As to `O=c1[nH]c2ccccc2cc1-c1nc2ccc(Cl)cc2[nH]1`, the growth is 5.1% (active).
